Measurements taken from PubChem BioAssay (EPA / NIEHS).
Inconclusive results are not listed. Active and inactive are the calls of the source. Rule for the calls, unless noted: active = hit-call score of the fitted dose curve at least 0.9, where 1 is the maximum; inactive = score below 0.9.

Tests used:
[1] = target: Ratio of Nucleoli Translocation and Cytoplasm, AR (gene 367) (UniProt P10275); assay: UPITT_HCI_U2OS_AR_TIF2_Nucleoli_Cytoplasm_Ratio_Agonist: University of Pittsburgh U2OS Androgen Receptor-Transcriptional Intermediary Factor 2 (AR-TIF2) Agonism High Content Imaging Assay for Ratio of Nucleoli Translocation and Cytoplasm (AID 2284000; active = hit-call score of the fitted dose curve at least 0.9, where 1 is the maximum;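 note: hits raise the red nucleolar to cytoplasm ratio above vehicle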)
Ratio of Nucleoli Translocation and Cytoplasm, AR (gene 367), sequence (P10275 whole entry, looked up): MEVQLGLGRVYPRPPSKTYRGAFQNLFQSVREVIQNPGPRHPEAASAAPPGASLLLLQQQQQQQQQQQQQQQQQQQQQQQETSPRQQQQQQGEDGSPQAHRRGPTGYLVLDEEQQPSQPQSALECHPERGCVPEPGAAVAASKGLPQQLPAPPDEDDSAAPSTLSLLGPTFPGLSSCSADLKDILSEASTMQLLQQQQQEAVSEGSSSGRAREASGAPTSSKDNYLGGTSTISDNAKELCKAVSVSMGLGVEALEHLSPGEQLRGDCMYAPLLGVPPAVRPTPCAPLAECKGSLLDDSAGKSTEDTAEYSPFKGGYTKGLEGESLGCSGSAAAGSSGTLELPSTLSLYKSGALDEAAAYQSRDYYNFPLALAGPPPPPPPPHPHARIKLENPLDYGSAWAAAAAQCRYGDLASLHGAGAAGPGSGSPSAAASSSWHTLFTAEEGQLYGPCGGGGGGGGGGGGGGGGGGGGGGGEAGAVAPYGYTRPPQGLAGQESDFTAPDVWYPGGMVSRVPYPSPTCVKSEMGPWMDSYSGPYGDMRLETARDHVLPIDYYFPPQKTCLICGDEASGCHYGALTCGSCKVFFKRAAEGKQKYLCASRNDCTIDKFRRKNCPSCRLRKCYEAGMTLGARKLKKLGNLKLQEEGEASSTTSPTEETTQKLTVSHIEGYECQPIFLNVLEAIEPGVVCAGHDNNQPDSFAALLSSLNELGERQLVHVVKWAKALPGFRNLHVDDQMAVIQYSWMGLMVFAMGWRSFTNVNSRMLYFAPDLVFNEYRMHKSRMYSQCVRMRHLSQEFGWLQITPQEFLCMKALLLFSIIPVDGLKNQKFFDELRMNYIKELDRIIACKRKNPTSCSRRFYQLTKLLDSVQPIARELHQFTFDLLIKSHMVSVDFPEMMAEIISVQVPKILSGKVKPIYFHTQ
Procedure, shortened: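 U2OS cells expressing RFP-tagged human AR and GFP-tagged TIF2; high-content imaging ratio of nucleolar to cytoplasmic red fluorescence, fitted as gain of signal vs DMSO. Single point at 20 uM final (0.2% DMSO); concentration-response 0.195-50 uM final (0.5% DMSO).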

[2] = CCTE_Harrill_HTTr_Viability_MCF7: CCTE's 6-hour Cell Viability Assessment for the High-Throughput Transcriptomics (HTTr) Platform, in MCF-7 cells cultured in DMEM + 10% fetal bovine serum, Harrill Lab (AID 2284010)
Procedure, shortened: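 Membrane integrity was scored by high-content imaging of propidium iodide dye exclusion after a 6 h exposure across an eight-point dilution series. Data were fitted bidirectionally relative to DMSO as negative control and baseline.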

[3] = CCTE_Harrill_HTTr_Apoptosis_MCF7: CCTE's 6-hour Apoptosis Assessment for the High-Throughput Transcriptomics (HTTr) Platform, in MCF-7 cells cultured in DMEM + 10% fetal bovine serum, Harrill Lab (AID 2284011)
Procedure, shortened: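 Cells are dosed with test chemicals at eight concentrations and imaged 6 hours later for caspase-3/7 activity using a green fluorogenic detection reagent. Activity is fitted in both directions against DMSO controls.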

[4] = CCTE_Harrill_HTTr_CellCount_MCF7: CCTE's Cell Proliferation Assessment for the High-Throughput Transcriptomics (HTTr) Platform, Harrill Lab (AID 2284012; active = hit-call score of the fitted dose curve at least 0.9, where 1 is the maximum;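 note: cells exposed to compound for six hours; intended direction is loss of nuclei count meaning fewer cells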)
Procedure, shortened: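 MCF-7 cells were exposed for 6 h to an eight-point dilution series; Hoechst-labeled nuclei were counted by high content imaging. Curves were fitted bidirectionally against DMSO as negative control and baseline, with signal loss indicating reduced cell count.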

[5] = CCTE_Simmons_MITO_max_resp_rate: CCTE's HepG2 Seahorse XF Respirometric Screening Assay at Maximal Respiratory State [uncoupled], Simmons Lab (AID 2284002); details: actives raise or lower the signal
Procedure, shortened: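 Maximal respiration in HepG2 cells is recorded as OCR by Seahorse XF following FCCP injection. Compounds span 125 nM–100 uM final; activity is called in either direction against DMSO.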

[6] = CCTE_Simmons_MITO_inhib_resp_rate: CCTE's HepG2 Seahorse XF Respirometric Screening Assay at Inhibited Respiratory State [full ETC block], Simmons Lab (AID 2284006); details: actives raise or lower the signal
Procedure, shortened: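 HepG2 cells on Seahorse XF96; oxygen consumption measured after test compound, then FCCP, then rotenone/antimycin A injections over 72 min. Test chemicals at 7 concentrations, 125 nM–100 uM final. OCR fitted bidirectionally versus DMSO.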

[7] = CCTE_Shafer_MEA_acute_spike_number: CCTE's Neural Acute Assay for Total Number of Spikes, Shafer Lab (AID 2284008)
Procedure, shortened: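 Cortical neurons from rat, matured to DIV 13 or 15 on microelectrode arrays, are recorded at 37 C before and during 40-min exposure to 0.03-40 uM compound. Wells need >/= 10 active electrodes.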

[8] = CCTE_Shafer_MEA_acute_firing_rate_mean: CCTE's Neural Acute Assay for Mean Firing Rate, Shafer Lab (AID 2284009);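 note: analyzed for loss of signal so actives lower firing rate relative to DMSO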
Procedure, shortened: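 Rat primary cortical neurons on 48-well MEA plates, dosed at 0.03-40 uM on DIV 13 or 15; 40 min spontaneous activity recorded at 37 C before and after compound. Spike rate per electrode averaged per well, expressed as percent change from baseline.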

[9] = CCTE_Shafer_MEA_acute_burst_number: CCTE's Neural Acute Assay for Single-Electrode Bursts, Shafer Lab (AID 2284013)
Procedure, shortened: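 Primary rat cortical neurons on 16-electrode MEA wells, treated on DIV 13 or 15 with compound at 0.03-40 uM. Single-electrode burst count from 40-min recordings at 37 C before and after exposure; percent change from baseline per well, DMSO negative control.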

[10] = CCTE_Shafer_MEA_acute_burst_duration_mean: CCTE's Neural Acute Assay for Mean Burst Duration, Shafer Lab (AID 2284014);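 note: hits are decreases in mean burst duration relative to DMSO controls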
Procedure, shortened: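 Rat primary cortical neurons on 48-well MEA, treated at DIV 13 or 15 with 0.03-40 uM in at least 3 wells. Value is percent change in mean burst duration, comparing 40 min recordings at 37 C before and during exposure.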

[11] = CCTE_Shafer_MEA_acute_interburst_interval_mean: CCTE's Neural Acute Assay for Mean Interburst Interval, Shafer Lab (AID 2284016);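 note: percent change of mean interburst interval versus each well's own pre-dose baseline; curves fitted for decrease in interburst interval relative to DMSO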
Procedure, shortened: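 Percent change in mean single-electrode interburst interval was calculated per well from 40 min recordings before and after compound (0.03-40 uM). Recordings were made at 37 C on rat cortical cultures at DIV 13 or 15, with spikes detected at 8x rms threshold.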

[12] = CCTE_Shafer_MEA_acute_burst_percentage_mean: CCTE's Neural Acute Assay for Percentage of Spikes in a Burst, Shafer Lab (AID 2284017)
Procedure, shortened: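 Well-level mean burst percentage from a 40-min recording after compound (0.03-40 uM) expressed as percent change from a 40-min baseline at 37C. Cultures: primary rat cortical neurons on MEA, dosed on DIV 13 or 15; fitted downward relative to DMSO.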

[13] = CCTE_Shafer_MEA_acute_burst_percentage_std: CCTE's Neural Acute Assay for Standard Deviation of Burst Percentage, Shafer Lab (AID 2284018);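 note: fitted in the negative direction so actives lower burst percentage SD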
Procedure, shortened: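 Rat primary cortical neurons on 48-well MEAs, DIV 13 or 15, 37 C. 40-min baseline then 40-min recording with compound (0.03-40 uM); well-level SD of per-electrode burst spike percentage, expressed as percent change from baseline.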

[14] = CCTE_Shafer_MEA_acute_per_network_burst_spike_number_std: CCTE's Neural Acute Assay for Standard Deviation of Number of Spikes in a Network Burst, Shafer Lab (AID 2284020);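 note: fitted for decrease in spike-number SD versus DMSO so actives lower it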
Procedure, shortened: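 Rat primary cortical neurons on 48-well MEA (16 electrodes/well), treated DIV 13 or 15 at 0.03-40 uM, ≥3 wells per compound. 40 min recordings at 37 C before and after dosing; value is percent change in network-burst spike-number SD, negative direction vs DMSO.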

[15] = CCTE_Shafer_MEA_acute_per_network_burst_electrodes_number_mean: CCTE's Neural Acute Assay for Mean Number of Electrodes in a Network Burst, Shafer Lab (AID 2284021);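 note: curves fitted for decreases only so hits reduce electrodes per burst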
Procedure, shortened: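 Cultures of rat cortex neurons were exposed on DIV 13 or 15 to compounds at 0.03-40 uM in at least three wells each. Activity over 40 min before and 40 min after exposure at 37 C gave the percent change in electrodes per network burst.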

[16] = CCTE_Shafer_MEA_acute_network_burst_percentage: CCTE's Neural Acute Assay for Percentage of Network Bursts, Shafer Lab (AID 2284022);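 note: curves fitted for loss so actives lower network burst percentage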
Procedure, shortened: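 Cortical neurons from rat were grown over microelectrode arrays and used on day 13 or 15 in vitro. Wells with at least 10 active electrodes received test chemical at 0.03-40 uM. Activity during 40 min of exposure was compared with the preceding 40-min baseline.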

[17] = CCTE_Shafer_MEA_acute_cross_correlation_HWHM: CCTE's Neural Acute Assay for Cross Correlation at Half Width at Half Maximum, Shafer Lab (AID 2284026);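 note: spontaneous network firing of rat primary cortical neurons on multiwell microelectrode arrays; percent change per well from pre-dose baseline in spike cross-correlogram half width; hits are a decrease in cross-correlogram half width relative to DMSO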
Procedure, shortened: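 Primary cortex (rat), MEA, DIV 13/15; compound 0.03-40 uM; 40 min pre + 40 min post at 37 C; spike threshold 8x rms; wells need ≥10 active electrodes; endpoint = % change in cross-correlogram HWHM vs baseline, DMSO negative control.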

[18] = CCTE_Shafer_MEA_acute_synchrony_index: CCTE's Neural Acute Assay for Synchrony, Shafer Lab (AID 2284027);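 note: network synchrony index of spontaneous spiking in primary rat cortical neurons on MEAs; fitted for loss of signal so actives lower synchrony relative to DMSO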
Procedure, shortened: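 Primary rat cortical neurons on 16-electrode MEA wells were recorded 40 min at baseline (DIV 13 or 15) and 40 min after compound (0.03-40 uM) at 37 C. Synchrony index (0-1) expressed as percent change from baseline, versus DMSO.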

[19] = CCTE_Simmons_MITO_viability: CellTiter-Glo Viability Assessment for CCTE's HepG2 Seahorse XF Respirometric Screening Assay [post-hoc], Simmons Lab (AID 2284007; active = hit-call score of the fitted dose curve at least 0.9, where 1 is the maximum;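 for AC50: cells exposed to chemical for 90 min before the ATP read; actives lower ATP signal relative to DMSO baseline meaning reduced viability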)
Procedure, shortened: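 HepG2 cells from the Seahorse XF respirometry run were exposed 90 min to a 7-point series, 125 nM–100 uM final, DMSO vehicle; ATP content then read by luciferase luminescence. Three biological replicates, technical singles; loss of signal fitted versus DMSO.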

With `CN(C)c1ccc(N=NS(=O)(=O)O)cc1` the outcome [1] was “inactive”, the outcome [2] was “inactive” and the outcome [3] was “inactive”. For the same compound, the outcome [4] was “inactive”.
For `CCNc1ccccc1`, the outcome [1] was “inactive”, the outcome [2] was “inactive” and the outcome [3] was “inactive”. For the same compound, the outcome [4] was “inactive”.
For `CC(C)=CCCC(C)=CC=O`, the outcome [5] was “inactive”, the outcome [6] was “inactive” and the outcome [7] was “inactive”. For the same compound, the outcome [8] was “inactive”, the outcome [2] was “inactive” and the outcome [3] was “inactive”. For the same compound, the outcome [9] was “inactive”, the outcome [10] was “inactive” and the outcome [11] was “inactive”. For the same compound, the outcome [12] was “inactive”, the outcome [13] was “inactive” and the outcome [14] was “inactive”. The outcome [15] was “inactive”, the outcome [16] was “inactive” and the outcome [17] was “inactive”. The outcome [18] was “inactive”.
In the case of `CC(C)CC(C)(O)C#CC(C)(O)CC(C)C` (stereo not given), the AC50 [5] is reported as 37.8 µM (active), the outcome [6] is reported as “inactive” and the outcome [19] is reported as “inactive”. The outcome [2] was “inactive” and the outcome [3] was “inactive”.
For `CC(C)=CCCC(C)CCO` (stereo not given), the outcome [1] was “inactive”, the outcome [2] was “inactive” and the outcome [3] was “inactive”. The outcome [4] was “inactive”.
For `Oc1ccc2c(c1)-c1ccccc1C2`, the outcome [1] was “inactive”, the outcome [2] was “inactive” and the outcome [3] was “inactive”.
With `O=C(O)c1cccc(N(Cc2cccnc2)c2ccc(OC(F)F)c(OC(F)F)c2)c1` the outcome [1] was “inactive”, the outcome [5] was “inactive” and the outcome [6] was “inactive”. The AC50 [19] was 10.7 µM (active), the outcome [2] was “inactive” and the outcome [3] was “inactive”. For the same compound, the outcome [4] was “inactive”.
With `CC1(C)C(=O)N(Br)C(=O)N1Br` the outcome [1] was “inactive”, the outcome [2] was “inactive” and the outcome [3] was “inactive”. The outcome [4] was “inactive”.
For `Nc1nc2ncc(CNc3ccc(C(=O)N[C@@H](CCC(=O)O)C(=O)O)cc3)nc2c(=O)[nH]1`, the outcome [1] was “inactive”, the outcome [2] was “inactive” and the outcome [3] was “inactive”. The outcome [4] was “inactive”.
For `Cc1ccc(N)cc1O`, the outcome [1] was “inactive”, the AC50 [5] was 60.5 µM (active) and the AC50 [6] was 39.1 µM (active). For the same compound, the outcome [19] was “inactive”.
